Source: PubChem BioAssay
Sampled rows, rich in hits. Any-hit rate of the full collection: about 2.5%.
V-ATPase pH = regulators of yeast V-ATPase proton pumping, primary screen, pHLuorin cytosolic pH fluorescence; response, % at 10 µM; S. cerevisiae; 350,000 tested, 0.37% active; in the data active = response mostly above about 7.3%, no sharp cut-off; inactive = mostly below about 5.4%; note: actives read high
ATG4B inhibitor = ATG4B protease inhibitors, primary screen, biochemical, fluorescence, uHTS; inhibition, % at 8.33 µM; 340,000 tested, 0.51% active; Cysteine protease ATG4B (Homo sapiens), Q9Y4P1; ATG4B cleavage of LC3-PLA2, NBD-HPC fluorescence, 1 h; in the data active = inhibition above about 40%
Target sequence (Q9Y4P1 whole entry, looked up): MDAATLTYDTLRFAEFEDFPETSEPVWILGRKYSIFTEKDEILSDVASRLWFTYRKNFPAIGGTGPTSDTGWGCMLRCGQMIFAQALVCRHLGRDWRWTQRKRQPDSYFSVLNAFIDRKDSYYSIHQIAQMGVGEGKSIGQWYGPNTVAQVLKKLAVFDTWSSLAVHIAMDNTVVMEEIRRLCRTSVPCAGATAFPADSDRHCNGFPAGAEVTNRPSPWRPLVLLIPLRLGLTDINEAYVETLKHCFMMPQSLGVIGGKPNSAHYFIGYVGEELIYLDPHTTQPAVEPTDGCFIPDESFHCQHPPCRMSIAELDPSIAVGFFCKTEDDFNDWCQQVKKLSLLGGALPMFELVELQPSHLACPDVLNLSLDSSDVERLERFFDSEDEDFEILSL
SUMO Mot1 rescue = yeast Mot1-301 growth rescue at high temperature, primary screen, SUMOylation pathway inhibitor project, S. cerevisiae, ATP luminescence, 38.5C | S. cerevisiae Mot1-301 growth rescue; percent above DMSO median, 100 means doubled | growth rescue, % at 18.8 µM | 320,000 tested, 1% active;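 active = every valid replicate shows activation above 250% relative to neutral control wells; inactive = the rest, any valid replicate at or below 250%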
Efflux pump inh = inhibitors of Candida efflux pumps in yeast, primary screen, S. cerevisiae, Nile Red, multiplex | 330,000 tested, 0.44% active | S. cerevisiae Candida pump triplex | AID 485275, 2010 | inhibition, % at 10 µM;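 active = plate passing quality check with inhibition over a set limit, or well fluorescence over plate mean plus 4 SD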;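 note: Nile Red retained in pooled yeast measured as flow cytometry median fluorescence; higher means more Nile Red kept so more efflux inhibition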
AI-2 QS mod = Vibrio harveyi AI-2 quorum sensing modulators, primary screen, JMH597 strain, luminescence/OD600 ratio; Vibrio harveyi JMH597 AI-2 luminescence/OD600 ratio, 9 h; active compounds read low; strain lacks LuxN and CqsS sensors; 0 = neutral-control median; AID 2094, 2009; activity change, % at 7.5 µM; 300,000 tested, 0.4% active; in the data active = activity change below about -75%, passing the limit was not always enough;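 note: luminescence divided by OD600 gain over 9 h not by final OD600 alone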
Yeast cmpd fluor = counter-screen for efflux pump inhibitors: compound fluorescence. AID 588517. 1,700 tested, 4% active. fluorescence ratio to DMSO, % at 10 µM. shares compounds with Efflux pump inh. S. cerevisiae AD/pABC3, flow cytometry;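 active = fluorescence ratio to DMSO above its plate's cutoff, the plate mean ratio plus 5 SD, cut at about 210% in these data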;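 note: unstained yeast with no Nile Red so the signal is compound autofluorescence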
Mdr1 pump inh = inhibitors of Candida albicans Mdr1 efflux, confirmation, flow cytometry, singleplex, Cherry Pick1 set; S. cerevisiae AD/CaMDR1, Nile Red efflux; AID 588518, 2011; 1,700 tested, 1% active; shares compounds with Efflux pump inh; inhibition, % at 10 µM; in the data active = inhibition above about 26%;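 note: higher means more Nile Red retained so more efflux inhibition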
CaCdr2 efflux inh = inhibitors of Candida albicans Cdr2 efflux pump, confirmation, S. cerevisiae AD/CaCDR2, flow cytometry, cherry pick 1, singleplex; Nile Red retention ratio vs DMSO, % at 10 µM; Nile Red retention; AID 588520, 2011; 1,700 tested, 4% active; shares compounds with Efflux pump inh; in the data active = Nile Red retention ratio vs DMSO above about 190%;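 note: higher ratio means more blocking of Cdr2 efflux of the dye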
CaCdr1 efflux inh = inhibitors of Candida albicans Cdr1 efflux pump, confirmation, S. cerevisiae AD/CaCDR1, flow cytometry, cherry pick 1, singleplex | shares compounds with Efflux pump inh | Nile Red efflux | inhibition, % at 10 µM | 1,700 tested, 1% active | AID 588522, 2011;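 active = inhibition above the screen-wide mean plus twice its standard deviation, cut at about 32% in these data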
A number is an active result; - = inactive; . = not tested or not shown.

SMILES | V-ATPase pH | ATG4B inhibitor | SUMO Mot1 rescue | Efflux pump inh | AI-2 QS mod | Yeast cmpd fluor | Mdr1 pump inh | CaCdr2 efflux inh | CaCdr1 efflux inh
COc1cccc(NC(=O)CN(C)C(=O)CC(NC(=O)c2ccccc2Cl)c2ccccc2)c1 (configuration not stated) | - | - | - | - | . | . | . | . | .
CC1(C)Cc2c(sc(NC(=O)COc3cccc4ccccc34)c2C#N)C(C)(C)N1 | - | - | - | - | - | . | . | . | .
CCC(C)c1ccc(NC(=O)c2cccnc2)cc1 (configuration not stated) | - | - | - | - | - | . | . | . | .
CCn1ncc(/C=C/C(=O)c2ccccc2)c1C | - | - | - | 11 | - | - | - | - | -
N/C(=N\OC(=O)Cc1cccs1)c1ccc(Cl)cc1 | - | - | - | - | - | - | - | - | -
O=C(Nc1ccc(N2CCOCC2)cc1)C1CCN(C(=O)OCc2ccccc2)CC1 | - | - | - | - | - | . | . | . | .
COc1ccc(C(=O)NC23CC4CC(CC(C4)C2)C3)cc1 | - | - | - | - | - | . | . | . | .
CC(=O)OCCCNc1cc(Sc2ccc(C)cc2)c2nonc2c1[N+](=O)[O-] | - | - | - | 13 | - | - | - | - | -
CCc1nnc2n1N=C(c1ccc(OC)cc1)CS2 | - | - | - | 0.8 | - | - | - | - | -
C[C@H]1CN([C@@H](C)CO)C(=O)c2cc(NC(=O)Nc3cccc4ccccc34)ccc2O[C@@H]1CN(C)Cc1ccc(-c2ccccc2)cc1 | - | - | - | 1.8 | . | - | - | 188.1 | -
Cc1ccc2oc(C(=O)NCC3CCOCC3)c(C)c2c1 | - | - | - | - | - | . | . | . | .
Cc1ccc([N+](=O)[O-])cc1S(=O)(=O)Nc1cccc(-c2ccc(N3CCCC3)nn2)c1 | - | - | - | 0.4 | - | - | - | - | -
Cc1ccc(S(=O)(=O)NCCc2nc3ccccc3[nH]2)cc1 | - | - | - | - | - | . | . | . | .
CC(=O)Nc1cccc(/C(C)=N\NC(=O)c2ccc(Cn3nc([N+](=O)[O-])c(Cl)c3C)o2)c1 | - | - | - | - | - | . | . | . | .
O=C(Nc1ccccc1-c1nnc(SCc2ccc(Cl)cc2)o1)c1ccccc1 | - | - | - | 0.5 | - | - | - | - | -
Fc1ccc(C2CC(c3ccco3)=NN2c2ccccc2)cc1 (configuration not stated) | - | - | - | - | - | . | . | . | .
O=C(NC1CCCC1)C1CCCN(S(=O)(=O)c2cccc3cccnc23)C1 (configuration not stated) | - | - | - | - | - | . | . | . | .
C/C=C(\C)CN1CCN(c2ccc(C)cc2)CC1 | - | - | - | 0.4 | - | - | - | - | -
COc1ccccc1N1CCN(CC(=O)Nc2ccc(-n3cnnn3)cc2)CC1 | - | - | - | 0.9 | - | - | - | - | -
NNc1nc(C(F)(F)F)nc2ccccc12 | - | - | - | - | - | . | . | . | .
CC(C)c1ccc(O)c(NC(=S)NC(=O)c2cccnc2)c1 | - | - | . | - | - | . | . | . | .
Nc1ncc2c(n1)-c1cc(Cl)ccc1SC2 | - | - | - | 0.6 | - | - | - | - | -
COc1cccc(C(=O)N2CCC(n3nccc3NC(=O)CCOc3ccccc3)CC2)c1 | - | - | - | - | - | . | . | . | .
O=C(Cc1cccs1)N1CCN=C1SCc1ccccc1Cl | - | - | - | 1.0 | - | - | - | - | -
CCOC(=O)c1c(C)[nH]c(C(=O)NCCc2ccc(OC)c(OC)c2)c1C | - | - | - | - | - | . | . | . | .
SMILES | V-ATPase pH | ATG4B inhibitor | SUMO Mot1 rescue | Efflux pump inh | AI-2 QS mod | Yeast cmpd fluor | Mdr1 pump inh | CaCdr2 efflux inh | CaCdr1 efflux inh
O=C(NCC1CCCO1)C1CCCN(S(=O)(=O)c2cccc(C(F)(F)F)c2)C1 (configuration not stated) | - | - | - | 1.3 | . | - | - | - | -
Cc1c(NC(=O)Cn2ccc([N+](=O)[O-])n2)c(=O)n(-c2ccccc2)n1C | - | - | - | 0.5 | - | - | - | - | -
COc1ccccc1OCC(=O)OCC(=O)NCCN1C(=O)CSC1=O | - | - | - | - | - | . | . | . | .
CC(OC(=O)Cn1cnc2c1c(=O)n(C)c(=O)n2C)C(=O)Nc1ccc(Cl)cc1 (configuration not stated) | - | - | - | - | - | . | . | . | .
CN(C)S(=O)(=O)c1ccc(N2CCCC2)c(C(=O)Nc2ccc(N3CCOCC3)cc2)c1 | - | - | - | - | - | . | . | . | .
CCCCCCCCCCCCCCCC[n+]1ccc(/C=N/O)cc1 | - | - | - | 2.0 | . | - | - | - | -
Cc1c(NC(=O)CSc2ncnc3ccccc23)c(=O)n(-c2ccccc2)n1C | - | - | - | 1.0 | - | - | - | - | -
O=S(=O)(Nc1ccc(S(=O)(=O)Nc2ccccc2)cc1)c1ccccc1 | - | - | - | - | - | . | . | . | .
Cc1occc1C(=O)NCc1cccc(CNC(=O)c2ccoc2C)c1 | - | - | - | 0.3 | - | - | - | - | -
CC1CCc2c(sc(NC(=O)Cn3nc(C(F)(F)F)c4c3CCCCC4)c2C#N)C1 (configuration not stated) | - | - | - | - | - | . | . | . | .
Cc1ccc(NC(=O)CN(C)C(=O)c2cccc(S(=O)(=O)NCc3ccccc3)c2)cc1 | - | - | - | - | - | . | . | . | .
CCN1CCN(C(=O)CN(CC)S(=O)(=O)c2ccc3ccccc3c2)CC1 | - | - | - | - | - | . | . | . | .
O=C(NCc1cccc(Br)c1)C1CC(c2ccccc2[N+](=O)[O-])=NO1 (configuration not stated) | - | - | - | - | - | . | . | . | .
Cc1ccc(C)c(-n2c(-c3ccc(Br)cc3)csc2=NC(=O)c2ccccc2F)c1 | - | - | - | - | - | . | . | . | .
CCCCCCCCCC(=O)N/N=C(\C)c1cccnc1 | - | - | - | 1.6 | - | - | - | - | -
O=C(OCC(=O)c1ccccc1Cl)c1cnccn1 | - | - | - | 13.9 | - | - | - | - | -
O=C(COC(=O)c1ccc(Br)cc1)NCCN1C(=O)CSC1=O | - | - | - | - | - | - | - | - | -
CCCN(CCC)C(=O)Cn1c(=O)n(CCCCCC(=O)Nc2ccccc2)c(=O)c2sccc21 | - | - | - | 18.9 | - | - | - | - | -
CCC1=C(OC(=O)N(CC)CC)N2C(=O)OC(=NCCc3c[nH]c4ccccc34)[C@]2(Cc2ccccc2)[C@H]2C1=CC[C@H]1C(=O)N(CC)C(=O)[C@H]12 | - | - | - | 39.3 | - | - | - | - | -
